From PubChem
A selection: hits, their analogues and other compounds. The true share with any hit is near 2.8%.
NR1D1 modulator = modulators of human Rev-erb alpha DNA binding; P20393; Rev-erbα–FITC-DNA binding, fluorescence polarization, 90 min; activity, % at 10 µM; actives 0.79% (n = 370,000);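 active means activity above about 14%, limit read from the data; passing the limit was not always enough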;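 further: 0% = DMSO wells with 35 nM protein and 100% = DMSO wells with 750 nM protein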
KLK7 zymogen act = activators of human kallikrein-7 zymogen | AID 652039 | P49862 | purified proKLK7, EDANS-DABCYL substrate fluorescence; 100% is mature enzyme control, 0% vehicle | activation, % at 7 µM | actives 0.9% (n = 370,000);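 active means activation above the mean of all tested compounds plus 3 SD, computed per campaign excluding outliers beyond control limits, cut at about 13% in these data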
PG9 binder = binds the HIV-1 gp120 antibody PG9; TR-FRET gp120-PG9 antibody binding; inhibition, % at 6.7 µM; actives 0.43% (n = 360,000); in the data active means inhibition above about 8.5%
GASC-1 inh = blocks human GASC-1 demethylase activity | Q9H3R0 | GST-JMJD2C(1-420) H3K9me3 demethylation, DELFIA europium | inhibition, % at 2.35 µM | actives 0.069% (n = 330,000) | AID 2099;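 active means more than half of a compound's replicate wells show inhibition beyond 50%, single wells judged on their own value; inconclusive means some, but no more than half, of replicates pass 50% inhibition; inactive means no replicate passes 50% inhibition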;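 further: signal counts dimethyl H3K9 product captured on neutravidin plate; 0% = median of DMSO wells and 100% = 0.3 times that DMSO median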
Target sequence (Q9H3R0 1-420 limits assumed): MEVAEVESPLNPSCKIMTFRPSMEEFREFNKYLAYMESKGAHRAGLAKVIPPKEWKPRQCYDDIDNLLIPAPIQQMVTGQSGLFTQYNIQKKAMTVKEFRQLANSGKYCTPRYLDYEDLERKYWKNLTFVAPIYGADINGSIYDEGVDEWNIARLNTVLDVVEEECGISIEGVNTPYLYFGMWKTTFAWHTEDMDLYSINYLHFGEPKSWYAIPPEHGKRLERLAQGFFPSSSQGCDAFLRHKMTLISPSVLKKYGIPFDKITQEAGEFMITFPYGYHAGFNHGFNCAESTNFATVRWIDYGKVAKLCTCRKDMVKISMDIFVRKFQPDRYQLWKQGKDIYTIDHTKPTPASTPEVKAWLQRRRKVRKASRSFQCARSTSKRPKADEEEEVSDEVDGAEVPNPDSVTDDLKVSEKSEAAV
PP1 inh = counter-screen for PP5 inhibitors: inhibitors of human PP1-alpha; actives 0.9% (n = 320,000); inhibition, % at 6.7 µM; P62136; purified PP1alpha, OMFP fluorescence;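 active means inhibition above the mean inhibition of all tested compounds plus 3 SD, computed separately for each screening campaign, cut at about 15% in these data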
PP5 primary = PP5 (human) phosphatase inhibition; inhibition, % at 6.7 µM; actives 0.18% (n = 320,000); P53041; purified PP5c, OMFP substrate fluorescence;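 active means inhibition above the campaign's mean inhibition across all tested compounds plus 3 SD, cut at about 9.5% in these data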;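 further: 0% = DMSO only and 100% = 100 µM cantharidin control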
proKLK7 act conf = proKLK7 activation, confirmation | shares compounds with KLK7 zymogen act | purified proKLK7, EDANS-DABCYL substrate fluorescence; scaled: vehicle 0, mature enzyme 100 | activation, % at 7 µM | actives 68% (n = 3,200);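 active means activation, as change over the incubation, above the mean of all tested compounds plus 3 SD, cut at about 13% in these data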
EDANS-DABCYL int = fluorescence interference counter-screen for KLK7 activators. shares compounds with KLK7 zymogen act. EDANS-DABCYL substrate fluorescence interference, no enzyme, 4 h; solvent 0%, active enzyme control 100%. activation, % at 7 µM. actives 80% (n = 3,200). AID 686952;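 active means activation above the all-compound mean plus 3 SD, ignoring values outside control-based bounds, cut at about 4.8% in these data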;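 further: value is the 4 h activation minus the activation read at time zero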
K7 EDANS ctr = EDANS fluorescence interference in dose response, no enzyme; shares compounds with KLK7 zymogen act; EC50, µM; AID 720493; EDANS-DABCYL peptide fluorescence interference; actives 20% (n = 250);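 active means compounds that raise the fluorescence signal in this interference counterscreen, with EC50 at or below 10 µM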;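 further: intact quenched peptide substrate alone read at 355 nm excitation and 520 nm emission; signal is fluorescence gain from T0 to T4 after four hours at room temperature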
An asterisk follows results filed as active; i = inactive; ? = inconclusive; . = no result shown.

SMILES	NR1D1 modulator	KLK7 zymogen act	PG9 binder	GASC-1 inh	PP1 inh	PP5 primary	proKLK7 act conf	EDANS-DABCYL int	others
O=C(CN1C(=O)CCC1=O)Nc1nc(-c2nc3ccccc3s2)cs1	-2	-87	0	0	-2	0	.	.
CN(C)CCCNc1oc(-c2cccc(Cl)c2)nc1C#N	-1	51*	3	20	-3	0	17*	26*
COC(=O)C[C@@H]1CC[C@@H]2[C@H](COc3ccc(NC(=O)Nc4c(C)noc4C)cc3C(=O)N2C)O1	-6	0	.	.	.	.	.	.
Cc1cccc(NC(=O)[C@H]2CC(=O)O[C@@H]2c2ccccc2)c1C	-6	0	.	.	.	.	.	.
COc1cccc(C(=O)COc2ccc3ccc(=O)oc3c2)c1	1	1	2	-9	0	1	.	.
CC1Cc2ccccc2N1C(=O)COC(=O)c1ccccc1NCCO (centres undefined)	-3	12	-2	-3	1	0	.	.
S=c1nc[nH]c2c1sc1nc(-c3ccccc3)c3c(c12)CCCC3	16	-1	0	4	2	-2	.	.
O=c1cc(CN2CCN(Cc3ccccc3)CC2)c2ccc(O)c(O)c2o1	-7	0	-4	9	-1	1	.	.
Cc1ccc(O)c(C2=NCCNC(C(F)(F)F)=C2)c1	4	1	-1	0	-6	3	.	.
COC(=O)c1ccc(/C=C2\Oc3ccccc3NC2=O)cc1	2	-5	-1	-11	-2	0	.	.
CCCCNc1nccnc1-c1cccc(C=O)c1	6	212*	0	.	.	.	299*	289*
CCCC(=O)N1CCC1(C)C(=O)Nc1ccc2nccnc2c1 (centres undefined)	-7	13*	2	.	.	.	8	8.5*
C=C(C)COc1ccc(-c2n[nH]c(C)c2Oc2ccccc2OC)c(O)c1	-1	-1	-2	-14	1	4	.	.
CN(C)c1ccc(C2C=C(c3ccc(Cl)cc3OC(F)F)Nc3ncnn32)cc1 (centres undefined)	4	2	-1	25	3	2	.	.
Cc1nc2ccccc2c(=O)n1CCCN1CCOCC1	6	0	-2	1	-4	0	.	.
C=CCOc1ccc2c(OC)c3ccoc3nc2c1OC	-1	19*	3	-7	1	-1	-6	-17
C=CCN1[C@@H](CC(C)C)COc2cc(N3CCSCC3)ccc2S1(=O)=O	-1	0	.	.	.	.	.	.
CCc1c(C)c2ccc(O)c(CN(C)C)c2oc1=O	-7	56*	0	7	-3	-1	65*	65*
C[C@H]1[C@@H](OC(=O)N2CCOCC2)CC[C@@]23CCCN2C(=O)CCC[C@@H]13	2	.	.	.	.	.	.	.
CCOc1ccc2[nH]c(SCC(=O)OC)c([N+](=O)[O-])c2c1	3	13*	-2	26	0	-1	19*	16*
CCN(CC)C(=O)[C@H]1C[C@@H]2[C@H](C[C@@H](c3ccccc3)[C@H]1C)N(c1ccc(F)cc1)C(=O)N2C/C=C(\C)CCC=C(C)C	1	0	0	.	.	.	.	.
O=C(C(=O)N1CCC(CNC(=O)c2cccs2)CC1)c1cc2ccccc2o1	1	0	-3	.	.	.	.	.
CN(C)c1oc(-c2cccs2)nc1C#N	3	39*	1	-9	0	1	65*	82*
CC1CCCCN1C(=O)c1cc2c(=O)n3ccccc3nc2s1 (centres undefined)	-8	32*	-3	-2	0	-1	40*	40*
O=C(O)CCc1nn2c3ccccc3nc2n(CCN2CCCCC2)c1=O	-3	57*	-1	2	0	0	15*	13*	K7 EDANS ctr=i
SMILES	NR1D1 modulator	KLK7 zymogen act	PG9 binder	GASC-1 inh	PP1 inh	PP5 primary	proKLK7 act conf	EDANS-DABCYL int	others
O=C(O)c1cccc(NC(=S)N/N=C/c2ccccc2OCc2cccc(Br)c2)c1	-2	0	-4	-6	.	.	.	.
CN1C=CC2=C(C#N)C(N)C(C#N)(C#N)[C@H](c3ccccc3)[C@H]2C1 (some centres undefined)	4	39*	-2	0	0	1	22*	18*	K7 EDANS ctr=>70
CC(=O)Oc1cc2oc(=O)c3c(c2cc1Cl)CCC3	-6	74*	-3	1	-1	0	340*	403*
COc1cccc2c3c(c(C)nc12)CC(C)O3 (centres undefined)	1	48*	1	-4	-3	-2	8	12*
Cc1cc(NS(=O)(=O)c2ccc(NC(=O)CSc3nnc(-c4cccnc4)n3-c3ccccc3)cc2)nc(C)n1	1	0	.	.	.	.	.	.
CCOC(=O)C1=Nc2cccc3c(O)ccc1c23	9	53*	-15	.	.	.	79*	85*
N#Cc1cnn2ccc(-c3ccc4c(c3)CCC4)nc12	-3	95*	3	30	-1	0	57*	76*
COc1cccc(NC(=O)Nc2nnc(-c3ccccc3SCc3ccccc3)s2)c1	1	0	-1	6	6	-1	.	.
C=CCn1c(N)c(C(=O)OC(C)(C)C)c2nc3ccccc3nc21	2	46*	0	9	.	.	80*	71*
CCOC(=O)Nc1cc(=O)c([N+](=O)[O-])c(N)[nH]1	-2	-1	2	.	.	.	.	.
COC(=O)[C@]12C[C@H](CC(=O)NCc3cccc(C(F)(F)F)c3)C(=O)N(CCC3=CCCCC3)C1=C[C@H](COCc1ccccc1)O[C@@H]2C	3	0	0	.	.	.	.	.
COc1ccc(OC)c(/C=N/NC(=O)CCc2c(C)n[nH]c2C)c1	4	17*	-2	4	-3	-1	32*	35*
COc1ccc(OC)c(/C=C/C(=O)NCCc2nc3ccccc3[nH]2)c1	-4	49*	1	-4	-4	-1	37*	-31	K7 EDANS ctr=>69
c1ccc(-c2ccc(-c3ccccn3)s2)nc1	3	15*	0	3	-4	-2	-19	-7
CCC1(C)Cc2ccccc2-c2nc(NCCO)[nH]c(=O)c21 (centres undefined)	2	23*	2	12	-4	4	-24	-31
COC(=O)c1cc(=O)c2cccc(OC)c2[nH]1	-1	196*	-1	-3	-4	3	77*	77*
Cc1cc(N2CCNC[C@H]2C)ccc1N1CCN(Cc2ccccc2)[C@H](C)C1	-1	1	-3	.	.	.	.	.
O=C(NCCN1CCOCC1)c1cc2c(=O)n3ccccc3nc2n1Cc1ccccc1	3	41*	2	-5	-5	-3	81*	73*
